# G9a block – qHTS Assay for Inhibitors of Histone Lysine Methyltransferase G9a | AID 504332, 2011 | 350,000 tested, 8.8% active | Potency, µM (doses to about 102 µM), for inactives: at the highest dose activity, negative = inhibition, hits mostly inhibitors | G9a H3K9 monomethylation, AlphaScreen, 2 h | Histone-lysine N-methyltransferase EHMT2 (Homo sapiens), Q96KQ7; note: % is set by controls: 0 for no effect and ±100 for the full control effect; nearly all actives have a fitted effect of over 75% in size
# Target sequence (Q96KQ7 913-1193 limits assumed): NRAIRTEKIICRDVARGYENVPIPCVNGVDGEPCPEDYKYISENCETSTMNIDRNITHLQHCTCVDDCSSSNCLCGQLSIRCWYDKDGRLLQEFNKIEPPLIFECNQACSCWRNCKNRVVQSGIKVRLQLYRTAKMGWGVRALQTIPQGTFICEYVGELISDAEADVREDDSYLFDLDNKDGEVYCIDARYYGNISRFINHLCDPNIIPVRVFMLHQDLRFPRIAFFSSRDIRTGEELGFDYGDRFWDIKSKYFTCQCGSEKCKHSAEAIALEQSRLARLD
#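 Step 1: enzyme (final 20 nM) with compound, 15 min RT. Step 2: substrate peptide 500 nM and SAM 20 uM, 2 h RT. Step 3: anti-H3K9me1 antibody and AlphaScreen beads, 10 min, then plate read.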
# JMJD2A Tudor – qHTS Assay for Inhibitors of JMJD2A-Tudor Domain; AlphaScreen JMJD2A-Tudor / H3K4me3 peptide binding; Potency, µM (highest dose often 114 µM), without a hit: at the top dose activity change, negative = inhibition, hits mostly inhibitors; Lysine-specific demethylase 4A (Homo sapiens), O75164; 390,000 tested, 4.4% active; note: % is set by controls: 0 for no effect and ±100 for the full control effect; nearly all actives have a fitted effect of over 50% in size
# BAZ2B inh – qHTS Assay for Inhibitors of BAZ2B. 360,000 tested, 4.4% active. AlphaScreen BAZ2B-H3K14Ac peptide displacement. Potency, µM (highest dose often 114 µM), without a hit: at the highest dose activity change, negative = inhibition, hits mostly inhibitors; note: % is set by controls: 0 for no effect and ±100 for the full control effect; nearly all actives have a fitted effect of over 60% in size
#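 AlphaScreen displacement of biotin-H3(5-23)K14Ac peptide (50 nM final) from BAZ2B (50 nM final) in PBS pH 7.4, 0.01% Tween-20; complex preformed 30 min RT, then compounds (top 110 uM) 30 min RT, beads 20 min dark.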
# Sfp PPTase inh – qHTS Assay for Inhibitors of Bacillus subtilis Sfp phosphopantetheinyl transferase (PPTase). Biochemical Sfp PPTase activity, qHTS. Potency, µM, inactives show largest response in the series, negative = inhibition, actives largely listed as inhibitors. 310,000 tested, 3.5% active. 4'-phosphopantetheinyl transferase ffp (Bacillus subtilis), Q9F4F7;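 note: the enzyme is Sfp with the accession as filed and its product quenches rhodamine fluorescence; 0% = enzyme reaction without inhibitor and -100% = no enzyme wells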
#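 With Hepes-Na pH 7.6 buffer containing 10 mM MgCl2, Sfp (15 nM) modified BHQ-2-YbbR (12.5 uM) using rhodamine-CoA (5 uM). Two reads 30 minutes apart at 525/598 nm yielded each well's rate.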
# HP1b chromo inh – HTS for Inhibitors of HP1-beta Chromodomain Interactions with Methylated Histone Tails; Chromobox protein homolog 1 (Homo sapiens), P83916; Potency, µM (top dose mostly 114 µM), for inactives: top-dose activity change, negative = inhibition, hits mostly inhibitors; 390,000 tested, 0.56% active; AID 540317, 2011; AlphaScreen HP1-beta / biotin-H3K9me3 peptide binding; note: nearly all actives have a fitted effect of over 70% in size
# Target sequence (P83916 whole entry, looked up): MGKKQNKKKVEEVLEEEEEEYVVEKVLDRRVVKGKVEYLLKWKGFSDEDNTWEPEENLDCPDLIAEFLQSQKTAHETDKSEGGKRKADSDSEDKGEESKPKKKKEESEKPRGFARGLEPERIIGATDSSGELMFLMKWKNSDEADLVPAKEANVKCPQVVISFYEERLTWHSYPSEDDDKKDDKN
#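 Compound inhibition of the preformed complex between 50 nM HP1-beta and 50 nM biotinylated H3K9me3 peptide was read by AlphaScreen. Buffer was PBS pH 7.4 with 0.01% Tween-20. Incubations ran 30 min at room temperature, with 10 ug/mL donor/acceptor beads.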
# Numbers without * were called inactive; ? = inconclusive; · = no result given; [ ] = dose if it differs, or a comment. Sampled rows, rich in hits. Any-hit rate of the full collection: about 12%. Calls come from the whole dose curve; as a rule, active = well fitted curve in the direction sought with a large enough effect; inconclusive = small, poorly fitted or top-dose-only effect, or another doubt; inactive = no such curve, though single readings can be large; an effect the other way counts as inactive or inconclusive. Potency is the fitted concentration of half-maximal effect.
SMILES,G9a block,JMJD2A Tudor,BAZ2B inh,Sfp PPTase inh,HP1b chromo inh
Cc1ccc(C)c(N2CCN(Cc3nnnn3C3CCCCC3)CC2)c1,-48.6%[59 µM],-20.4%,-2.6%,79.4µM*,24.2%
C=CC[n+]1c(C)csc1Nc1ccc(C)cc1,50.1µM*,?,31.6µM*,26.5%,?
Cc1c(O[C@@H]2O[C@H](CO)[C@@H](O)[C@H](O)[C@H]2O)ccc2c1oc(=O)c1ccccc12,14.0%,-0.7%,-15.1%,9.2%,12.9%
COc1ccc(-c2noc(C3CCCN(C(=O)c4ccccc4OC)C3)n2)cc1 (centres undefined),12.9%[59 µM],-15.2%,-9.6%,19.1%,34.7%
Cn1c(=O)c2c(ncn2CCCNC2=CC(C)(C)CC(=O)C2)n(C)c1=O,-10.6%[12.7 µM],·,10.3%,-11.8%,·
O=C1CC(Nc2ccc(N3CCOCC3)cc2)C(=O)N1c1ccccc1F (centres undefined),8.91µM*,?,4.9%,50.1µM*,-5.1%
OCCCc1nc2n(n1)C(c1ccccc1Cl)C=C(c1cccs1)N2 (centres undefined),?,-32.7%,-25.3%,50.1µM*,24.2%
O=C1NC(=O)/C(=C/c2cccc(O)c2)N1,-3.7%[12.7 µM],-7.2%,-28.3%,6.4%,29.2%
C=CCNC(C(=O)Nc1cccc(OC)c1)c1ccccc1 (centres undefined),-0.1%,-7.5%,-1.9%,-9.7%,8.1%
C=CCn1c(C)cc(C(=O)CSc2nc3ccccc3[nH]2)c1C,?,?,?,-0.3%,-13.3%
N#Cc1c2c(c(Nc3ccc(O)cc3)n3c1nc1ccccc13)CCC2,1.26µM*,-19.2%,-32.9%,4.9%,23.7%
O=C(CN1CCN(c2ccccc2)CC1)N1CCc2[nH]c3ccccc3c2C1,?,?,50.1µM*,2.8%,-0.7%
CC1CCCCC12NC(=O)N(Cc1cc(=O)n3ccsc3n1)C2=O (centres undefined),10.8%[59 µM],-26.9%,-15.9%,9.1%,9.0%
COc1ccc(-n2ncc3c(NCc4ccco4)ncnc32)cc1,44.7µM*,?,?,-1.7%,15.1%
O=C(CC1C(=O)NCCN1Cc1cccc(Oc2ccccc2)c1)NCCc1ccccn1 (centres undefined),22.4µM*,-30.2%,-4.3%,3.3%,27.8%
COc1ccc(Cl)cc1N(CC(=O)NC1CC2CCC1C2)S(=O)(=O)c1ccccc1 (centres undefined),22.9%,-19.3%,-8.3%,6.3%,29.4%
COc1ccc(C(=O)NCC(O)COc2ccc(C(C)(C)C)cc2)cc1[N+](=O)[O-] (centres undefined),17.5%[59 µM],·,-29.0%,17.1%,·
Cc1ccc(C(=O)Nc2nnc(CC(=O)N/N=C/c3ccc(O)c(O)c3)s2)cc1,-31.4%[2.33 µM],?,79.4µM*,-13.1%,-24.0%
CCC1=NN2C(=N)/C(=C\c3ccc(OCc4cc(=O)n5nc(CC)sc5n4)c(OC)c3)C(=O)N=C2S1,?,?,79.4µM*,9.4%,-36.4%
C[C@H]1CNC(=O)C(=O)N1C[C@H](Cc1ccc(O)cc1)NC(=O)CC12CC3CC(CC(C3)C1)C2,70.8µM*,-14.0%,-2.4%,3.5%,29.8%
O=C(CSc1ccc(-c2ccncc2)nn1)c1ccccc1,25.1µM*,-17.5%,-1.7%,8.2%,16.3%
CCOC(=O)c1sc(Nc2nc3c(OC)cccc3s2)nc1C,12.8%[59 µM],·,5.7%,4.5%,·
COc1ccc(/C=N/NC(=O)C2C(C=C(Cl)Cl)C2(C)C)c(OC)c1 (centres undefined),9.8%,?,-11.3%,9.9%,15.3%
CC(=O)Nc1ccc(S(=O)(=O)Nc2cc(Cl)ccc2N2CCOCC2)cc1,·,-24.7%,·,·,7.5%
O=C(O)C(c1ccccc1)N1C(=O)/C(=C\c2ccc(-c3ccc(Br)cc3)o2)SC1=S (centres undefined),39.8µM*,20µM*,20µM*,-23.3%,?
SMILES,G9a block,JMJD2A Tudor,BAZ2B inh,Sfp PPTase inh,HP1b chromo inh
COc1ccc(CCNC(=O)CSc2ccc(-c3ccccc3)nn2)cc1,-10.9%,·,5.1%,-2.8%,·
O=S(=O)(Nc1ccc(N2CCCCC2)cc1)c1ccccc1,?,?,50.1µM*,-6.0%,?
Cc1[nH]n(-c2ccc(Cl)cc2)c(=O)c1N=Nc1cccnc1,-43.5%,-17.9%,-36.0%,7.7%,16.0%
CSc1nc2sc3c(c2c(=O)n1-c1ccc(C)c(Cl)c1)CCN(C(C)=O)C3,-24.2%[59 µM],-32.4%,79.4µM*,·,30.9%
N/C(=N\OC(=O)c1cc([N+](=O)[O-])ccc1Cl)c1ccccn1,·,?,?,-15.4%,7.7%
COc1cccc(CNc2nn[nH]n2)c1OC,1.2%[59 µM],9.1%,2.8%,-8.6%,23.8%
COc1nc(N)nc2c1ncn2C1OC(CO)CC1O (centres undefined),·,-5.6%,·,·,25.0%
O=C(COc1cc(Cl)c(Cl)cc1Cl)Nc1ccncc1,15.5%[12.7 µM],89.1µM*,9.4%,0.1%,-10.0%
CCOC(=O)CSc1[nH]c(=O)cc(C)c1C#N,-1.1%[59 µM],-18.1%,-23.7%,1.5%,68.6%
CC(C)(C)c1ccc2c(c1)C(=O)c1ccccc1C2=O,35.5µM*,44.7µM*,31.6µM*,-12.9%,?
CC(=O)Nc1ccc(NC(=O)CCn2c(=O)oc3ccccc32)cc1,19.8%,-17.5%,-10.4%,19.0%,3.3%
COc1cc(OC)cc(C(=O)NC(=S)NCc2ccco2)c1,44.7µM*,-33.6%,-7.4%,-12.8%,-0.2%
CCC(C)[C@@H](N)C(=O)N/N=C/c1cccc2nccnc12 (some centres undefined),-42.1%,50.1µM*,79.4µM*,?,22.5%
CCCCCOC(=O)CSc1nc2c(c(=O)[nH]c(=O)n2C)n1Cc1ccc(Cl)cc1,39.8µM*,-14.6%,2.7%,?,8.7%
O=C(CCCN1C(=O)/C(=C/c2cccc(Br)c2)SC1=S)Nc1cccnc1,?,?,-28.3%,-16.4%,5.4%
CCc1nc2nc(C)c(NS(=O)(=O)c3ccc(F)c(C)c3)c(=O)n2[nH]1,-33.0%[59 µM],-10.6%,3.4%,·,36.9%
Cc1ccc(/C=N/Nc2cc(C)nc(N3CCOCC3)n2)cc1,2.9%,?,-6.6%,6.8%,21.5%
O=C(NCc1ccccn1)c1ccccc1OCc1ccc(F)cc1,9.2%,-4.8%,8.6%,·,35.8%
CC1=NC(=O)C(N=Nc2cccc(O)c2)N1c1ccccc1 (centres undefined),?,31.6µM*,20µM*,-7.0%,?
